Most compounds without a hit are left out; they make up all but 7.8% or so of the library.
PostGolgi yeast: phenotypic screen on post-Golgi transport, primary screen | post-Golgi transport phenotypic cell assay | 98,000 tested, 0.9% active | inhibition, % at 10 µM;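 also: yeast cells grown in 1536-well plates; yeast grown about 18 h at 30C before absorbance read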
PostGolgi ctrl: growth inhibition of yeast control strain, primary screen, counter-screen for post-Golgi transport modulator project; AID 738, 2007; efflux-deficient yeast background strain, growth absorbance A615, 16 h; inhibition, % at 10 µM; 98,000 tested, 5% active
sEH act: soluble epoxide hydrolase activators, primary screen, biochemical, human sEH; Bifunctional epoxide hydrolase 2 (Homo sapiens), P34913; purified human sEH enzymatic activity, activator screen; activation, % at 2 µM; 91,000 tested, 0.04% active; AID 717, 2007; in the data active = activation above about 37%
Target sequence (P34913 whole entry, looked up): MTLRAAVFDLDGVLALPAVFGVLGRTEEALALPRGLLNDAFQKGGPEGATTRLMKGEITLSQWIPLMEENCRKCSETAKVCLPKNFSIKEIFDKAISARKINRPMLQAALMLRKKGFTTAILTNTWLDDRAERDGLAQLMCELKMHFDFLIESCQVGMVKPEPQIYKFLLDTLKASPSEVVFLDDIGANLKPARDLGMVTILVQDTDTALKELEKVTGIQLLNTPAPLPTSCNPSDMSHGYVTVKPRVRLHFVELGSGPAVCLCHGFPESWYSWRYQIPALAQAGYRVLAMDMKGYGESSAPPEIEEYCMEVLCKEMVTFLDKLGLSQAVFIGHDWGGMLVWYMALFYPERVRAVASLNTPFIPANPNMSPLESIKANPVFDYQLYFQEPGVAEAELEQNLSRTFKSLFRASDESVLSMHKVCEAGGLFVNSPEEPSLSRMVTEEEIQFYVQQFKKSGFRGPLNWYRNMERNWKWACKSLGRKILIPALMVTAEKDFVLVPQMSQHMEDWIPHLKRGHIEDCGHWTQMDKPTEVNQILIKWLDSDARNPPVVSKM
Cav3 T inh: Cav3.2 calcium influx blockers – cell-based, Fluo-4 calcium fluorescence, FDSS, MLSMR library, primary screen; AID 449739, 2010; Voltage-dependent T-type calcium channel subunit alpha-1H (Homo sapiens), O95180; 100,000 tested, 4% active; Cav3.2-expressing cells; hits give low values; B-score at 10 µM;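 active = single-dose well whose peak fluorescence ratio is a statistical outlier from its plate by either plate-standardised score or position-corrected B-score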
sEH inhibitor: soluble epoxide hydrolase inhibitors, primary screen, biochemical, human sEH; Bifunctional epoxide hydrolase 2 (Homo sapiens), P34913; recombinant human sEH enzymatic activity assay; inhibition, % at 2 µM; 91,000 tested, 0.34% active; AID 707, 2007; in the data active = inhibition above about 80%
Each line names hits and unclear results; the compound was inactive in the other large screens. Rule as the data show it, unless noted: active = inhibition above about 30%; inactive = the rest.

Cc1cccc(NC(=S)NN2CCN(C)CC2)c1	none
CCN(CC)c1nc(SCC(=O)O)nc(N(CC)CC)n1	PostGolgi ctrl 40
O=C(Oc1cccc(Br)c1)c1cccnc1	PostGolgi ctrl 33.5
CC[C@@H]1CC=C[C@H]2[C@H]1C(=O)N(Cc1ccccc1)[C@H]2c1ccc(OC)c(Cl)c1	none (no result: PostGolgi yeast, PostGolgi ctrl, sEH act, sEH inhibitor)
Cc1ccc(S(=O)(=O)N2CCN(C3CCC(c4ccccc4)CC3)CC2)cc1 (centres undefined)	PostGolgi yeast 89, PostGolgi ctrl 96 (no result: Cav3 T inh)
O=C(O)C1CCN(S(=O)(=O)/C=C/c2ccccc2)CC1	none
COc1ccc(C2=CSC3=C(C(=O)c4cccc(S(=O)(=O)N(C)C)c4)CCN23)cc1	none
Cc1cc2cc(CN(Cc3ccco3)C(=O)C3CCCCC3)c(=O)[nH]c2cc1C	Cav3 T inh -9.3
CC(C)(C)n1nc2c(c1NC(=O)c1ccc(S(=O)(=O)N3CCCC3)cc1)CSC2	Cav3 T inh -3.5
N#Cc1c(-c2ccc(Cl)cc2)ccn2nc(C3CCCCC3)nc12	none
CCn1nc(CC(=O)Nc2ccc(-n3cnnn3)c(C)c2)c2ccccc2c1=O	sEH inhibitor 92.6
COc1cccc(OCCOc2ccccc2OC(C)C)c1	none
CSc1nc2nccc(-c3ccc(Cl)cc3)n2n1	PostGolgi ctrl 40.1
CC(Sc1nc(NCc2ccccc2)nc(N(C)C)n1)C(=O)Nc1ccccc1 (centres undefined)	Cav3 T inh -3.4
O=C(O)c1cc2c([nH]c1=O)CCCC2	none
O=C(Oc1c(Cl)cc(Cl)c2cccnc12)c1ccco1	PostGolgi ctrl 31
CCOC(=O)c1c(NC(=O)c2c(Br)cnn2C)c(C#N)nn1-c1ccccc1	PostGolgi ctrl 41
CCCCC1=CC2=CC(=O)C(C)(OC(=O)CC)C(=O)C2=CN1CCN1CCOCC1 (centres undefined)	none (no result: PostGolgi yeast, PostGolgi ctrl, sEH act, sEH inhibitor)
CCCCn1c(SCC(=O)N2CCC(C)CC2)nc2ccsc2c1=O	none
O=C(/C=C/c1cccc([N+](=O)[O-])c1)NCCSc1ccccc1	Cav3 T inh -3.74
Cc1ccc(C(=O)N2CCOCC2)cc1S(=O)(=O)Nc1cccc(C)c1C	none
O=C(c1ccc(Br)o1)N1CCN(c2ccc3nnc(-c4ccccc4)n3n2)CC1	Cav3 T inh 3.64
CC1(c2nnc(-c3cccc(Cl)c3)o2)CC(c2ccc(F)cc2)=NO1 (centres undefined)	none (no result: PostGolgi yeast, PostGolgi ctrl, sEH act, sEH inhibitor)
O=C1C2C3C=CC(C3)C2C(=O)N1/N=C/c1cn(Cc2ccccc2)c2ccccc12 (centres undefined)	PostGolgi ctrl 32.5 (no result: Cav3 T inh)
C=CCn1c(N)c(C(=O)Nc2ccccc2)c2nc3ccccc3nc21	PostGolgi ctrl 37 (no result: sEH act, sEH inhibitor)
COc1cc(OC)cc(-c2cc3nc(C)cc(N4CCN(C(=O)c5ccco5)CC4)n3n2)c1	PostGolgi ctrl 30 (no result: Cav3 T inh)
CCCCc1ccc(Nc2ncnc3nc[nH]c23)cc1	PostGolgi ctrl 60.1 (no result: Cav3 T inh)
Cc1cc2c(c(=O)n1Cc1ccccn1)C(c1ccc3c(c1)OCO3)C(C#N)=C(N)O2 (centres undefined)	none (no result: sEH act, sEH inhibitor)
Oc1ccccc1-c1cc(-c2cccc(F)c2)n[nH]1	none
Cn1cc([N+](=O)[O-])c(C(=O)Nc2nc(-c3ccc(Cl)cc3)cs2)n1	PostGolgi ctrl 40
CCOc1cc(Br)ccc1S(=O)(=O)NCc1ccccc1	none (no result: Cav3 T inh)
Nc1nc(C2CCCN2S(=O)(=O)c2ccc(Cl)cc2)cs1 (centres undefined)	none
CC(=O)N1CCC(=NNS(=O)(=O)c2ccc(C)c([N+](=O)[O-])c2)CC1	none
COC(=O)c1sccc1NC(=O)CSc1cc(Cl)ccc1Cl	none (no result: Cav3 T inh)
Cc1nn(C)c(C)c1S(=O)(=O)N(CC(=O)N1CCc2ccccc21)c1ccc(C(C)C)cc1	none
Cc1ccccc1COC[C@H](CC(C)C)N1CCN(C(=O)c2cccc(C(F)(F)F)c2)CCC1=O	none (no result: PostGolgi yeast, PostGolgi ctrl, sEH act, sEH inhibitor)
COc1ccc(OCC(O)CNc2ccc(Br)cc2)cc1 (centres undefined)	Cav3 T inh -4.2
Cc1cccc(NS(=O)(=O)c2cc(C(=O)N3CCc4ccccc4C3)ccc2Cl)c1C	PostGolgi yeast 96.8, PostGolgi ctrl 73.9
CCCN1C(=O)/C(=C/C=C2\N(CC)c3ccccc3C2(C)C)SC1=S	Cav3 T inh -4.5
Cc1noc(/C=C/c2ccco2)c1S(=O)(=O)N1CCC(C(=O)N2CCc3ccccc3C2)CC1	PostGolgi ctrl 39 (no result: sEH act, Cav3 T inh, sEH inhibitor)
COC(=O)C1=C(C(=O)OC)[C@@H]2N(Cc3ccccc3)c3ccccc3[C@@]23C[C@@H](C(=O)OC)N(C(=O)C2CCC2)C3=N1	none (no result: PostGolgi yeast, PostGolgi ctrl, sEH act, sEH inhibitor)
CCOC(=O)c1ccc(NC(=O)c2cn(-c3ccccc3)nc2-c2ccncc2)cc1	PostGolgi yeast 90.3, PostGolgi ctrl 30.5
Cc1ccc(-c2oc3ccccc3c(=O)c2O)cc1	none (no result: sEH act, sEH inhibitor)
CN1CC(c2ccccc2)C2(SC(=S)N(Cc3ccco3)C2=O)C12C(=O)Nc1ccccc12 (centres undefined)	Cav3 T inh -4.7

Assay outcomes deposited in PubChem by several laboratories.
